Results as given in the supplement of paper PMC11732987, “Enantioselective OTUD7B fragment discovery through chemoproteomics screening and high-throughput optimisation” (Communications Chemistry, 2025).

Tests used:
Experiment in all cases: log2 ratio of Biotin-Ahx-Ub-VS probe labelling (fragment/DMSO); higher = less target engagement (more negative = stronger competition), active = hit call of the paper (q ≤ 0.05, log2 ratio ≤ -1)
Details in all cases: compound concentration: 200 uM; treatment time: 3 h
OTUD6B = molecular target: T1, OTUD6B (UniProt Q8N6M0)
T1 sequence (whole entry): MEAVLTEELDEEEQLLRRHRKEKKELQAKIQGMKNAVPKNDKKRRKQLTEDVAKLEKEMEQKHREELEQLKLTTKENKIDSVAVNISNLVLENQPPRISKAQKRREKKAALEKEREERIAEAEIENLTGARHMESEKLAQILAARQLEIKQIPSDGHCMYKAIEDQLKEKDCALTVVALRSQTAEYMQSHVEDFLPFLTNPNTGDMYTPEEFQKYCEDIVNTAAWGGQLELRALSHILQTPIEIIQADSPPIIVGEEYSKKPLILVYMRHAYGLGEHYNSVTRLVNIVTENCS
In short: (§1)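 Global-median-normalised Spectronaut label-free quantities were compared by unpaired t-test, and values are average log2 ratios of fragment over vehicle. Only proteins with ≥2 unique peptides were used. HEK293T lysate (495 µg per sample) was treated in triplicate with fragment at 200 µM or vehicle for 3 h and then with Biotin-Ahx-Ub-VS at 0.5 µM final for 1 h. Labelled DUBs were then NeutrAvidin-enriched, digested with LysC and trypsin, and run by diaPASEF LC-MS/MS.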

OTUD7B = molecular target: T2, OTUD7B (UniProt Q6GQQ9)
T2 sequence (whole entry): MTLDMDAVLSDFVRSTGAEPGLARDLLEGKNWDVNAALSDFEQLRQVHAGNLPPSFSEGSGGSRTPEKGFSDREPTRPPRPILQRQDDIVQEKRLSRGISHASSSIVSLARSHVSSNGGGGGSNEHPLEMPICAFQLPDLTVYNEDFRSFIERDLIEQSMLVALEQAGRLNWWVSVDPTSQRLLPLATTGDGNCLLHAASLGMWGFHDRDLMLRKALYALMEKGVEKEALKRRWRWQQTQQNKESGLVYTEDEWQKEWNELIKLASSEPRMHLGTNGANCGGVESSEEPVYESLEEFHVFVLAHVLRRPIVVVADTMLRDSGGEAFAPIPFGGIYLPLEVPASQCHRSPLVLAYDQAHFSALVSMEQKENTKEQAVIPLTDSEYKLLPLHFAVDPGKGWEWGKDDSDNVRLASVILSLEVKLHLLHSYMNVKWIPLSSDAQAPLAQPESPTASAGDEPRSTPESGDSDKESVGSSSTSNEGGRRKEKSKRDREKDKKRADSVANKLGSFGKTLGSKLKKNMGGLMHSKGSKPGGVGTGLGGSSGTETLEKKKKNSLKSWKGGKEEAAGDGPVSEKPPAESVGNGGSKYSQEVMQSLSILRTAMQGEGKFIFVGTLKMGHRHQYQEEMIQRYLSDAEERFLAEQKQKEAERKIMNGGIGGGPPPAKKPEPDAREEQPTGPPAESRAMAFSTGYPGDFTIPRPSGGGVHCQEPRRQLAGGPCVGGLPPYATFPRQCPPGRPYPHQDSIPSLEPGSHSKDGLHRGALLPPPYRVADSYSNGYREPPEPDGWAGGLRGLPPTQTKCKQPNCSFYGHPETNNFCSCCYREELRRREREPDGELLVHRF
In short: as §1

PRPF8 = PRPF8 (UniProt Q6P2Q9)
In short: as §1

PSMD7 = molecular target: T3, PSMD7 (UniProt P51665)
T3 sequence (whole entry): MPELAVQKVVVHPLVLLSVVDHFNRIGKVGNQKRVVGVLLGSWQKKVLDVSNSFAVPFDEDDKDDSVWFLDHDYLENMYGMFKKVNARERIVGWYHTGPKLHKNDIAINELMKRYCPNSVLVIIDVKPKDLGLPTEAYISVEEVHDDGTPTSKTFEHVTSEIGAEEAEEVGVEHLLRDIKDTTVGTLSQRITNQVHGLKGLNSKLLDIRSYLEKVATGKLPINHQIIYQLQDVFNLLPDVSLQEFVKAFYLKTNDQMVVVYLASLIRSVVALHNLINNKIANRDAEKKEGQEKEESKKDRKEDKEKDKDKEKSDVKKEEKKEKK
In short: as §1

UCHL1 = UCHL1 (UniProt P09936)
UCHL1, sequence (P09936 whole entry, looked up): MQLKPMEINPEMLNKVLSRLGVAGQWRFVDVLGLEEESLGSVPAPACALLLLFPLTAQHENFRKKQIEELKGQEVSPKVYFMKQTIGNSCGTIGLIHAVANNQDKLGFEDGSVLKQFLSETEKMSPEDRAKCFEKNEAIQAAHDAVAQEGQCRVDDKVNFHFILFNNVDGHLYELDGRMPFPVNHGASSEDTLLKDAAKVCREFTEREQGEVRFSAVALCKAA
In short: as §1

UCHL3 = molecular target: T4, UCHL3 (UniProt P15374)
T4 sequence (whole entry): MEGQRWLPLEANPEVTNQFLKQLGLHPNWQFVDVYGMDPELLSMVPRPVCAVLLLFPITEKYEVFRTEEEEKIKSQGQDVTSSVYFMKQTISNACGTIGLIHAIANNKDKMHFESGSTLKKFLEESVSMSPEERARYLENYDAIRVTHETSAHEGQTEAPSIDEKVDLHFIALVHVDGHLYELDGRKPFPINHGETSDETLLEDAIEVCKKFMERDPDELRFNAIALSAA
In short: as §1

UCHL5 = molecular target: T5, UCHL5 (UniProt Q9Y5K5)
T5 sequence (whole entry): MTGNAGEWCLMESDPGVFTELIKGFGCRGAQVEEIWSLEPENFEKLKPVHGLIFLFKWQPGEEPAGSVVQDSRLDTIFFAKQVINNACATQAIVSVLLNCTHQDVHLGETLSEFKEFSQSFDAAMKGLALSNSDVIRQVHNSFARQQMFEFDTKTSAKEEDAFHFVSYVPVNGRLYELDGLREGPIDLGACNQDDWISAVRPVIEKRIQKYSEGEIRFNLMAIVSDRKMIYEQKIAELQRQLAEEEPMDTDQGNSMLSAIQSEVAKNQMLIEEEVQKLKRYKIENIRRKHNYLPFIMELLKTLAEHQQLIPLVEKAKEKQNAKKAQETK
In short: as §1

USP10 = USP10 (UniProt Q14694)
USP10, sequence (Q14694 whole entry): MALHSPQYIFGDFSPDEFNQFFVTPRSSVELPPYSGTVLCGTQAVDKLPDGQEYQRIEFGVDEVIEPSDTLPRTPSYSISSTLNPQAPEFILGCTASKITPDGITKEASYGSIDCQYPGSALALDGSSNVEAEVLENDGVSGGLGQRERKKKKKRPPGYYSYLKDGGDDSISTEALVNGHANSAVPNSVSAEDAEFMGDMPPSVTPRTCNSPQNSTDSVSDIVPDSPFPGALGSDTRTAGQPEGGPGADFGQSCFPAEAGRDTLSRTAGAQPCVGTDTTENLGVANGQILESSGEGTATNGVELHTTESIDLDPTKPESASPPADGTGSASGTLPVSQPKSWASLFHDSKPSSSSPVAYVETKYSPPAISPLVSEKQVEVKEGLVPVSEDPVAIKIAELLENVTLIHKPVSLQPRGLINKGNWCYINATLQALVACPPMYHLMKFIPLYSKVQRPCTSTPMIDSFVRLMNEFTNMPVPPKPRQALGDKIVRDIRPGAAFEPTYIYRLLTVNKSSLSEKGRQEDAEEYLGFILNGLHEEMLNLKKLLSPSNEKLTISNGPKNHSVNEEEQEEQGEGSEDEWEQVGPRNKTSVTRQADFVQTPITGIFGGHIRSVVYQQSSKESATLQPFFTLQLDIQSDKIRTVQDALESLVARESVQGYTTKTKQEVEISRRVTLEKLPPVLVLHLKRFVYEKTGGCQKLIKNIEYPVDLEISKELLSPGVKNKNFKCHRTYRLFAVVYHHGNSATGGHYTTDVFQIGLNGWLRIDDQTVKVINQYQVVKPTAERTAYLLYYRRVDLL
In short: as §1

USP15 = molecular target: T6, USP15 (UniProt Q9Y4E8)
T6 sequence (whole entry): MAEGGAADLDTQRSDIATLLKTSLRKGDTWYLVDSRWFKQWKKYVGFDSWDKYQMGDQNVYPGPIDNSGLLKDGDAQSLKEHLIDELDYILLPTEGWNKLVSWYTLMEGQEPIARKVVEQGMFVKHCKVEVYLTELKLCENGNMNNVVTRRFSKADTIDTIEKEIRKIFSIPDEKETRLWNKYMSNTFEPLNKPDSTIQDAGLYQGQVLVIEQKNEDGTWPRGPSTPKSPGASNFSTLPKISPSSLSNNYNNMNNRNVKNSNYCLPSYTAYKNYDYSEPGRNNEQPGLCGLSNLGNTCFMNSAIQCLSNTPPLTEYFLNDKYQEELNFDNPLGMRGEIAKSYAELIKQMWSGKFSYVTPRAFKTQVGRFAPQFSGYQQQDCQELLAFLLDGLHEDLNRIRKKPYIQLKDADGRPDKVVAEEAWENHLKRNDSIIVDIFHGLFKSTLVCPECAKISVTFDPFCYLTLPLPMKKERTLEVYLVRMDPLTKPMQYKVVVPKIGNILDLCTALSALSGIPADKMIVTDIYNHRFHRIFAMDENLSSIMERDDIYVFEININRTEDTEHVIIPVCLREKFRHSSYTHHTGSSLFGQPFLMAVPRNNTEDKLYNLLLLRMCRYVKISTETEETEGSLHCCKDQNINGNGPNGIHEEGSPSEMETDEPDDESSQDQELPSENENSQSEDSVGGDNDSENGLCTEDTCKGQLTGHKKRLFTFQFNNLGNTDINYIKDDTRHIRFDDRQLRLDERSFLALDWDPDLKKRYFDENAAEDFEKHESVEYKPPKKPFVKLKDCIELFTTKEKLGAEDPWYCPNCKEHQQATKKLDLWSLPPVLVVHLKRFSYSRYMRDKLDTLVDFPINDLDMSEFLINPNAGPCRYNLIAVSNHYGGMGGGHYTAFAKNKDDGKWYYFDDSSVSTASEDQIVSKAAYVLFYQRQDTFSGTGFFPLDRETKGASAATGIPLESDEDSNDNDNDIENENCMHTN
In short: as §1

Measured: log2 ratio of Biotin-Ahx-Ub-VS probe labelling

O=C(CCl)Nc1cc2c(cc1Cl)OCCCO2
active: UCHL1 -1.39
inactive: OTUD6B -0.0697 | OTUD7B -0.399 | PRPF8 0.00677 | PSMD7 -0.0387 | UCHL3 -0.323 | UCHL5 -0.0527 | USP10 -0.157 | USP15 -0.172
